Source: PubChem BioAssay (National Center for Advancing Translational Sciences (NCATS))
AmpC detergent: qHTS Inhibitors of AmpC Beta-Lactamase (assay with detergent). actives 0.041% (n = 370,000). AmpC hydrolysis of nitrocefin, absorbance 480 nm, 0.01% Triton. Potency, µM (titrated, usually from 114 µM), without a hit: at the highest dose activity change, negative = inhibition, usual class: inhibitors;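 also: 0% = no-compound wells and -100% = no-enzyme wells; nearly all actives have a fitted effect of over 25% in size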
Target sequence (P00811 whole entry, looked up): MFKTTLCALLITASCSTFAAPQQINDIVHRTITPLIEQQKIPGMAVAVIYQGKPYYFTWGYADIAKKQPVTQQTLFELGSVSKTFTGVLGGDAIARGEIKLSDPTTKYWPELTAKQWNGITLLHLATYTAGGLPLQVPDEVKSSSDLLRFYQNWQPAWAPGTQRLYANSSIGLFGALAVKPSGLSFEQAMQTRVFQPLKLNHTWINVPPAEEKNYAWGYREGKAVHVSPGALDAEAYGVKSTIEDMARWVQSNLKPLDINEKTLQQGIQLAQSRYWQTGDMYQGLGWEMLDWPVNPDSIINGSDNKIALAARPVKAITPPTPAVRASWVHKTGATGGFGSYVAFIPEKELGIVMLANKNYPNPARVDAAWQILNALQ
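20 mM phosphate pH 7.0 + 0.01% (detergent screen) or 0.0001% Triton X-100; 5.3 nM AmpC reagent; cpd preinc 15 min RT; nitrocefin (800 uM stock) to start; A480 q20 s × 4 min; Activity was normalised to no-enzyme and no-compound control wells.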
AMA1 RON2 block: qHTS for Inhibitors of AMA1-RON; Towards Development of Antimalarial Drug Lead: Primary Screen; Plasmodium falciparum AMA1 (3D7) - RON2 peptide interaction; AlphaScreen AMA1-biotinylated RON2 peptide binding; Potency, µM (highest dose often 58.2 µM), for the others: top-dose activity change, negative = inhibition, actives largely listed as inhibitors; actives 0.2% (n = 360,000); AID 720542, 2013;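 also: 0% = vehicle wells and -100% = peptide control; nearly all actives have a fitted effect of over 45% in size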
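AMA1 (3D7) with his tag at 25 nM final met compounds first, then biotinylated RON2 peptide at 25 nM; detection used donor plus acceptor beads, 10 µg/mL apiece, read by AlphaScreen after 30 min at room temperature.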
FMDV inh: High Throughput Screening for Foot and Mouth Disease Virus Antivirals. FMDV antiviral cell-based qHTS. actives 1.2% (n = 410,000). Potency, µM (highest dose often 57.9 µM), inactives show top-dose activity change, negative = inhibition, usual class: inhibitors; calls by dose curve; tested in HEK293T cells; also: read-out not given here; nearly all actives have a fitted effect of over 45% in size
Sm TGR inh: qHTS Assay for the Inhibitors of Schistosoma Mansoni Peroxiredoxins. Schistosoma mansoni thioredoxin glutathione reductase (TGR), Q962Y6. actives 3% (n = 360,000). purified TGR, DTNB reduction, TNB absorbance 405 nm. Potency, µM (top dose mostly 114 µM), for inactives: at the highest dose activity change, negative = inhibition, hits mostly inhibitors; also: nearly all actives have a fitted effect of over 60% in size
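Kinetic colorimetric format: TGR-catalysed, NADPH-driven DTNB reduction monitored via TNB absorbance. Enzyme dispensed at 20 nM; compound exposure 15 min at room temperature before reaction start.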
AmpC inh no detg: qHTS Inhibitors of AmpC Beta-Lactamase (assay without detergent). P00811. AmpC nitrocefin hydrolysis, absorbance 480 nm, 0.0001% Triton. Potency, µM (titrated, usually from 57.1 µM), without a hit: at the top dose activity change, negative = inhibition, most hits filed as inhibitors. actives 0.52% (n = 330,000). AID 485341, 2010;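 also: plate controls were no compound for no effect and no enzyme for full effect; nearly all actives have a fitted effect of over 20% in size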
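20 mM phosphate pH 7.0 + 0.01% (detergent screen) or 0.0001% Triton X-100; 5.3 nM AmpC reagent; cpd preinc 15 min RT; nitrocefin (800 uM stock) to start; A480 q20 s × 4 min; Activity was normalised to no-enzyme and no-compound control wells.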
An asterisk follows results filed as active; ! = not active in a repeat; [ ] = remark or other dose. Hits are enriched below; roughly 4.1% of the tested compounds scored in any of these assays. Unless noted, calls follow the shape of the dose curve; as a rule, active = well fitted curve in the direction sought with a large enough effect; inconclusive = small, poorly fitted or top-dose-only effect, or another doubt; inactive = no such curve, though single readings can be large; an effect the other way counts as inactive or inconclusive. Unless noted, % is scaled to controls: 0 for no effect and ±100 for the full control effect; potency is read from the fitted curve at half-maximal effect.

CCOC(=O)C1(C)C=C(Nc2cccc(C(=O)O)c2)C(=O)N1c1cccc(C(=O)O)c1 (stereo not given) was read as AmpC detergent 12%, FMDV inh -2% and Sm TGR inh -20%.
`CCN(CC)c1ccc(/C=C/c2ccc3ccc(OC)cc3[n+]2CC)cc1` gave AmpC detergent -6%, AMA1 RON2 block inconclusive, FMDV inh 7.9µM*, Sm TGR inh 0% and AmpC inh no detg 19%.
COc1ccc(N2C(=O)NC(=O)/C(=C/c3ccc4c(c3)Cc3ccccc3-4)C2=O)cc1 was read as AmpC detergent -3%, Sm TGR inh inconclusive and AmpC inh no detg -26%.
Screening CC(C)Cn1c(/C=C/c2ccco2)nc2ccccc21 returned AmpC detergent -13%, AMA1 RON2 block 2%, FMDV inh -9%, Sm TGR inh 7.9µM* and AmpC inh no detg -42%.
Screening Cc1nc(Cl)c(C(=O)NC(=O)Nc2cccc(C(F)(F)F)c2)c(C)c1[N+](=O)[O-] returned AmpC detergent -5%, AMA1 RON2 block -37%, FMDV inh 22µM*, Sm TGR inh -26% and AmpC inh no detg -23%.
`OC1COC(OCc2ccccc2)C(O)C1O` (stereo not given) gave AmpC detergent -5%, AMA1 RON2 block -2%, FMDV inh -8%, Sm TGR inh 13% and AmpC inh no detg -9%.
Screening Cc1nc2ccc(NC(=O)c3ccccc3)cc2c(=O)n1Cc1ccc(F)cc1 returned AMA1 RON2 block -2% and FMDV inh 28µM*.
Screening COc1cc(CN(C(=O)c2ccc(OC(C)C)cc2)c2ccccn2)cc(OC)c1OC returned AmpC detergent -2%, FMDV inh 0% and Sm TGR inh 2%.
Screening COC(=O)c1c(-c2cccs2)csc1NC(=O)c1ccc(C(C)(C)C)cc1 returned AmpC detergent 15%, FMDV inh -28% and Sm TGR inh 0%.
Screening Cc1cn(C)c(CC(=O)Nc2ccc(F)cc2Cl)c1C(=O)O returned AmpC detergent -6%, FMDV inh -10% and Sm TGR inh -1%.
O=C(NCc1nnc2n1CCN(Cc1ccccc1C(F)(F)F)CC2)c1ccncc1 was read as FMDV inh -16%.
Screening CCOC(=O)[C@]12CCCC=C1N(Cc1ccc3c(c1)OCO3)C(=O)[C@H](CC(=O)NCCc1ccccc1OC)C2 returned AMA1 RON2 block -9% and FMDV inh -8%.
For CCCOc1ccccc1N1C(=O)CC(N2CCOCC2)C1=O (stereo not given) the results were AmpC detergent 4%, AMA1 RON2 block -9%, FMDV inh 5%, Sm TGR inh inconclusive and AmpC inh no detg 9%.
Screening CN1CCc2cc(Cl)c(O)cc2[C@@H](c2ccccc2)C1 returned AmpC detergent 0%, AMA1 RON2 block 0%, FMDV inh 1.3µM*!, Sm TGR inh -7% and AmpC inh no detg -29%.
For Cc1ccn2cc(-c3ccc(O)c(O)c3)nc2c1 the results were AmpC detergent -1%, AMA1 RON2 block 2.5µM*, FMDV inh -72%, Sm TGR inh inconclusive and AmpC inh no detg -15%.
For O=c1c2cc(Br)ccc2[nH]c(=S)n1-c1ccccc1 the results were AmpC detergent 3%, AMA1 RON2 block 77%, FMDV inh 20%, Sm TGR inh 10% and AmpC inh no detg -11%.
CN=c1scc(-c2ccco2)n1/N=C/c1ccc(O)c(O)c1 was read as AmpC detergent 4%, AMA1 RON2 block -12%, FMDV inh 14µM*, Sm TGR inh 10µM* and AmpC inh no detg -44%.
`O=C(/C=C/c1ccc(F)cc1)N1CCN(c2ncccn2)CC1` gave AmpC detergent 6%, AMA1 RON2 block 6%, FMDV inh 32%, Sm TGR inh 2% and AmpC inh no detg -10%.
Cc1cccc(NC(=O)c2cccc(N3CCCS3(=O)=O)c2)c1 was read as AmpC detergent 3%, FMDV inh 22% and Sm TGR inh 6%.
Screening O=C(NCCc1csc(-c2ccc(Cl)cc2)n1)c1cccs1 returned AmpC detergent -6%, FMDV inh 25µM* and Sm TGR inh 0%.
Screening COc1cc(C(O)c2nc(-c3ccc(N(C)C)cc3)cs2)ccc1F (stereo not given) returned AMA1 RON2 block 20µM* and FMDV inh -14%.
Screening CCOc1ccc(N=Cc2c(O)n(CCc3ccc(OC)c(OC)c3)c(=O)[nH]c2=O)cc1 returned AmpC detergent 3%, AMA1 RON2 block -4%, FMDV inh 7.9µM*, Sm TGR inh 5% and AmpC inh no detg 0%.
Cc1nc(N2CCOCC2)[nH]c(=O)c1CCC(C)C was read as AmpC detergent -5%, AMA1 RON2 block 25%, FMDV inh 20%, Sm TGR inh -5% and AmpC inh no detg -9%.
O=c1c2ccccc2oc2cc(C#CC3(O)CCCCC3)ccc12 was read as AMA1 RON2 block 19% and FMDV inh 11µM*.
Screening c1coc(C2Nc3cccc4cccc(c34)N2)c1 returned AmpC detergent -7%, Sm TGR inh 7.9µM* and AmpC inh no detg inconclusive.
CCCN1C(=O)/C(=C/c2ccc(C)o2)SC1=Nc1ccc(OCC)cc1 was read as AmpC detergent -6%, AMA1 RON2 block -16%, FMDV inh -13%, Sm TGR inh inconclusive and AmpC inh no detg -7%.
Screening COc1ccccc1N1CCN(/N=C/C=C\c2ccco2)CC1 returned AmpC detergent 5%, AMA1 RON2 block inconclusive, FMDV inh -8%, Sm TGR inh 40µM* and AmpC inh no detg 20%.
For CN[C@H]1CCc2cc(OC)c(OC)c(OC)c2-c2ccc(N[C@@H]3CCCCNC3=O)c(=O)cc21 the results were FMDV inh -3%.
Screening O=C(NCCc1nnc2n1CCN(Cc1ccsc1)CC2)c1ccc(F)cc1 returned FMDV inh -8%.
For Cc1ccc(S(=O)(=O)N2CCN(c3ncnc4scc(-c5ccccc5)c34)CC2)cc1 the results were AMA1 RON2 block 2%[11.6 µM], FMDV inh -5% and AmpC inh no detg 34%.
